Peg3 promoter: inhibitors of Peg3 promoter | HeLa PEG-Prom luciferase reporter, luminescence, overnight | inhibition, % at 20 µM | 1.7% of 360,000 active;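 active = inhibition of at least 50% at 20 µM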
Shn3 3UTR inh: reduces Shn3 3'UTR luciferase signal in osteoblasts | Clone20 osteoblast Shn3 3'UTR firefly luciferase, 24 h | inhibition, % at 12.5 µM | 0.52% of 360,000 active;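 active = mean inhibition of at least 75% with every replicate also reaching 75%; inconclusive = mean inhibition at least 75% but some replicate below; inactive = mean inhibition below 75%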;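 also: 0% = median of neutral control wells and 100% = pilot-screen positive control compound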
EBV LMP1 NFkB: Epstein-Barr LMP1 NF-kappaB reporter inhibition; LMP1-induced NF-kappaB luciferase reporter cells, luminescence; inhibition, % at 12.5 µM; 0.69% of 350,000 active; AID 504558; in the data active = inhibition above about 41%; inconclusive = no clear call, values can overlap the other calls;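 also: 0% = neutral control wells and 100% = reference inhibitor control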
TRPM1 prom inh: reduces MITF-dependent TRPM1 promoter luciferase signal; SK-MEL-5 TRPM1 promoter luciferase, 24 h; inhibition, % at 12.5 µM; 0.83% of 330,000 active; AID 488899;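 active = mean inhibition across replicates of 60% or more, whatever share of single replicates reaches that level; inconclusive = some that reach 60%, reason not given; inactive = mean inhibition across replicates below 60%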
TWEAK Fn14 block: inhibitors of TWEAK-Fn14 interaction signaling | TWEAK-stimulated Fn14 reporter cells, luciferase luminescence, 8 h | inhibition, % at 10 µM | 2% of 360,000 active | AID 1159606; in the data active = inhibition above about 50%
TROY signal inh: inhibitors of TROY-dependent NF-kB signaling; Q293 LMP1-TROYcd NF-kB luciferase reporter, 4 h; inhibition, % at 10 µM; 0.98% of 360,000 active; AID 1347056;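 active = compounds whose plate-normalised and pattern-corrected inhibition of the luciferase reporter signal at the single screening dose is 50% or more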
An asterisk follows results filed as active; ? = inconclusive; . = no result given. Only some compounds are listed: those with a hit (about 4.1% of all), similar ones and a draw of the others.

SMILES | Peg3 promoter | Shn3 3UTR inh | EBV LMP1 NFkB | TRPM1 prom inh | TWEAK Fn14 block | TROY signal inh
C[C@@H]1COC(=O)[C@H](NC(=O)OCC2c3ccccc3-c3ccccc32)C/C=C\C[C@@H](CC(=O)N(CCO)Cc2ccccc2)C(=O)N1 | -21 | 26 | -6 | 1 | 8 | 5
COc1cccc(NC(=O)Nc2cc(C(=O)O)ccc2N2CC3CC(C2)c2cccc(=O)n2C3)c1 (stereo not drawn) | 11 | 2 | 2 | 0 | -9 | -5
CC(C)c1ccc(NC(=S)Nc2ccc3cn[nH]c3c2)cc1 | -136 | -34 | -16 | -8 | -2 | 53*
COc1ccc(C(=O)NCCn2cc(SCC(=O)Nc3nnc(C)s3)c3ccccc32)cc1 | -23 | -30 | 9 | -5 | 67* | 62*
CCCCCc1cc(=O)oc2c(C(CCN3CCCC(C)C3)c3ccc4c(c3)OCO4)c(OC)cc(OC)c12 (stereo not drawn) | 98* | -28 | 0 | 10 | 43 | -3
CCOc1ccc(OCC)c(S(=O)(=O)n2cnc(C)c2)c1 | 12 | 3 | -1 | -8 | 3 | 17
Cc1ccc(C)c(-c2cc(C(=O)Nc3nccs3)c3ccccc3n2)c1 | 41 | 21 | 4 | 11 | 62* | 10
NCC(c1ccccc1Cl)c1c[nH]c2ccccc12 (stereo not drawn) | 7 | 14 | -5 | 14 | 2 | -2
Cn1c(N)c(S(=O)(=O)NCc2ccc(F)cc2)c(=O)n(C)c1=O | 1 | -1 | -1 | 6 | -1 | -13
CC(=O)Nc1sc2c(c1-c1nc3ccccc3s1)CN(C(C)C)CC2 | 98* | -24 | -3 | 64* | 1 | 12
COc1ccc(NC(=O)C2(C)CCN2C(=O)Cc2ccc(Cl)cc2Cl)cc1OC (stereo not drawn) | 2 | 17 | . | . | 2 | -4
C[C@H]1CN([C@@H](C)CO)C(=O)CCCn2nncc2CO[C@@H]1CN(C)C(=O)Nc1cccc2ccccc12 | -12 | -2 | 3 | . | 53* | 48
C=C(C)CNC(=S)NNC(=O)CCn1c2ccc(Cl)cc2c2cc(Cl)ccc21 | 30 | 16 | -4 | 9 | 21 | 1
S=C(Nc1ccccc1)Nc1ccc(OCc2ccccc2)cc1 | -37 | 5 | -3 | -9 | -16 | -33
COCc1c(C(=O)Nc2ccc3nc(N4CCOCC4)sc3c2)oc2ccccc12 | 51* | 36 | -6 | -5 | 30 | 43
Cc1c(C(=O)O)sc2nc(CSc3ncc(C(F)(F)F)cc3Cl)[nH]c(=O)c12 | 9 | 7 | -13 | -1 | -33 | -16
CCOc1cc(C=C(C(=O)OC)C(=O)OC)ccc1OCc1ccc([N+](=O)[O-])cc1 | 107* | 96* | 10 | 58 | 83* | 52*
C=CCN1CCN(C(CC(C)C)c2nnnn2CCOC)CC1 (stereo not drawn) | 2 | 2 | 49* | 2 | 6 | -5
NC(c1ccccc1)c1csc(Nc2cc(Oc3ccccc3)ncn2)n1 (stereo not drawn) | -10 | -9 | . | . | -48 | -1
Cc1ccc(CNC(=O)CCNC(=O)c2ccc([N+](=O)[O-])cc2)cc1 | 3 | 10 | 10 | -4 | -2 | -6
Nc1ccc(C(=O)NN2C(=O)[C@H](Cl)C2c2ccc(Cl)cc2)cc1 (stereo partly drawn) | 102* | 99* | -9 | 81* | 65* | -23
O=C(c1ccccc1)N1CCN(C(=O)c2ccccc2)c2ccccc21 | 9 | 15 | 0 | 7 | 17 | -20
Cc1nn(C)cc1S(=O)(=O)Nc1ccc2c(c1)OCCO2 | 22 | 18 | 32 | -10 | 77* | 82*
CC(=O)Nc1ccc(/C=C/c2nc3ccccc3o2)cc1 | -226 | -51 | -29 | -67 | 17 | -16
CCc1nc2ccc(C(=O)NC3CCC(C)CC3)cc2nc1CC (stereo not drawn) | -157 | -53 | -1 | -64 | -13 | -39
SMILES | Peg3 promoter | Shn3 3UTR inh | EBV LMP1 NFkB | TRPM1 prom inh | TWEAK Fn14 block | TROY signal inh
CC1CCCC(CC(N)=O)CC1 (stereo not drawn) | 0 | 94* | -3 | 1 | 1 | -5
O=C(NCc1cc(C(F)(F)F)ccc1Cl)c1cccc2c1C(=O)c1ccc(N3CCC(N4CCCCC4)CC3)cc1S2(=O)=O | 99* | 76 | -38 | . | -93 | -7
COCCN1Cc2cccc(C(=O)N3CCN(c4cc(C)ccc4C)CC3)c2C1=O | 0 | 18 | 78* | 6 | 24 | 6
O=C(CCN1C(=O)C2CCCCC2C1=O)Nc1nc2ccc(F)cc2s1 (stereo not drawn) | -94 | -42 | 11 | -39 | 72* | 73*
Cc1ccc(NC(=O)c2cc(C)n(-c3ccccc3)c2C)cc1 | 50 | 51 | 31 | 50 | 97* | 89*
C/C(=N\NC(=O)CCn1nnc2ccccc21)c1ccco1 | -11 | -6 | 7 | -3 | 4 | 4
CC1CCN(CCCN2C(=O)C3C(C(=O)Nc4ccc(Cl)cc4)C4C=CC3(O4)C2C(=O)NC2CCCCC2)CC1 (stereo not drawn) | 10 | -7 | -4 | 2 | -20 | 5
CCN(CC)S(=O)(=O)c1ccc(C(=O)Oc2cc(C)[nH]c(=O)c2[N+](=O)[O-])cc1 | -14 | -2 | -2 | 10 | 22 | -6
Nc1nc(=S)[nH]c2c1C1(CCCCC1)Cc1ccccc1-2 | -11 | 90* | -13 | 10 | 28 | 14
COc1ccc(C2(C(=O)Nc3ccccc3)CCOCC2)cc1 | 19 | -15 | 5 | 4 | 67* | 2
C=CCNc1nc(N)c(C(=C(C#N)C#N)c2ccc(Br)cc2)s1 | 56* | 28 | 11 | 22 | 47 | 20
COc1cccc(CC(=O)NNC(=O)c2ccc3c(c2)OCO3)c1 | 11 | 10 | 45* | -2 | 4 | 6
COc1cc2nc(N(CCCN(C)C)C(=O)c3ccc(S(=O)(=O)N(C)C4CCCCC4)cc3)sc2cc1OC | -24 | -8 | -12 | 6 | 1 | 6
COCCN1Cc2cccc(C(=O)Nc3ccc4c(c3)OCCO4)c2C1=O | -4 | 87* | 14 | -2 | 74* | 56*
O=C1NN(c2ccccc2)C(=O)/C1=C/c1ccc(-c2ccc(Cl)c(C(=O)O)c2)o1 | 13 | -24 | -15 | -11 | -9 | 4
COC(=O)CCn1c(C)cc(C(=O)COc2ccccc2C(N)=O)c1C | 3 | 58 | 6 | 12 | 53* | 23
NC(=O)CCS(=O)(=O)CCN1CCCCC1 | -2 | 1 | -7 | -9 | -9 | -6
O=C(NCc1cccnc1)c1cc(C2CCCN(S(=O)(=O)c3ccccc3)C2)on1 (stereo not drawn) | 7 | 2 | . | . | -6 | -11
NNc1nc(-c2ccccc2)nc2sc3c(c12)CCCC3 | -200 | 2 | -8 | -17 | 79* | 72*
COc1ccc(OCc2cccc(C(=O)Nc3cc(C)on3)c2)cc1 | -1 | 14 | 81* | ? | 14 | -56
COc1cc2c3nnc(-c4ccc(F)cc4)c-3cn(Cc3cccc(C)c3)c2cc1OC | 100* | 26 | -58 | . | -373 | -36

Compound activity deposited in PubChem by several laboratories.
